These results are taken from PubChem BioAssay.

For orientation: inhibition means the drop in the measured response relative to a control, in per cent.

The source made the active and inactive calls. No rule for the calls is given here.

For the assay, the target named is Pantothenate synthetase (Mycobacterium tuberculosis (strain ATCC 25618 / H37Rv)) (UniProt P9WIL5). The experiment in a line: Recombinant Mtb pantothenate synthetase (PanC) inhibitors, coupled enzyme, confirmatory (AID 375).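 Also: 0% = full reaction with vehicle and 100% = no enzyme background.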 The following applies: coupled enzyme assay; at 10 µM, active compounds read high.
Chain of Pantothenate synthetase (Mycobacterium tuberculosis (strain ATCC 25618 / H37Rv)) (P9WIL5 whole entry, looked up): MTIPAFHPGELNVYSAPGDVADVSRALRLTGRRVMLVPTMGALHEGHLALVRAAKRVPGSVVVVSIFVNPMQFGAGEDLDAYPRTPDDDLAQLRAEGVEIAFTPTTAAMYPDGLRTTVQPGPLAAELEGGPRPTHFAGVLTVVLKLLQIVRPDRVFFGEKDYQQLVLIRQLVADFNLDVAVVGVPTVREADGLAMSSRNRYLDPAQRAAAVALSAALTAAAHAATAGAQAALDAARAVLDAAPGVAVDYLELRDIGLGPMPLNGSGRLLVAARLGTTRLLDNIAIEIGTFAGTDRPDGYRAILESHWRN
Take `COc1cccc(C2CC(c3ccc(C)cc3)Nc3nc(N)nn32)c1` (stereo not given): the inhibition is 0% (inactive). For `O=C1CC(c2cccc(Cl)c2)Cc2nc(N3CCN(c4ccccc4)CC3)ncc21` (stereo not given), the inhibition is 0% (inactive). For the compound `Cc1nc(NC2=NCN(CCc3ccccc3)CN2)nc2c(C)cccc12`, the inhibition is 0% (inactive). The figure for `COc1ccc(S(=O)(=O)N2CCN(C3CCCCCCC3)CC2)cc1` is 1% (inactive); for `CN(C)c1ccc(NC(=O)Cn2cc3c(n2)CCCC3)cc1` it is 0% (inactive). As for `CCOC(=O)N1CCN(C(=O)CSc2nnc(COc3ccccc3)o2)CC1`, the inhibition is 2% (inactive). As to `Fc1ccc(-c2csc3nnc(SCc4cccnc4)n23)cc1`, the inhibition was 0% (inactive).

As for `Cc1cc(NS(=O)(=O)c2ccc(NC(=O)Nc3ccc4c(c3)OCO4)cc2)no1`, the inhibition is 0% (inactive). Turning to `CCc1nc(SCC(=O)Nc2nccs2)c2oc3ccccc3c2n1`, the inhibition was 0% (inactive). With `CC1Cc2nc(SCC(=O)Nc3ccccc3F)n(C)c(=O)c2S1` (stereo not given), the inhibition is 7% (inactive).

As to `Cc1cc2nc(-c3ccco3)cc(C(F)(F)F)n2n1`, the inhibition was 0% (inactive). For `COc1ccc(CN2C(=O)[C@@H]3C(c4ccc(F)cc4)=NO[C@@H]3C2=O)cc1`, the inhibition was 2% (inactive).

On to `CCn1nc(C(=O)O)c(=O)c2cc3c(cc21)OCO3`, for which the inhibition is 5% (inactive). The figure for `CC(=O)Nc1sc2c(c1CN1CCN(c3ccccn3)CC1)CCCC2` is 2% (inactive); for `Cc1ccc(S(=O)(=O)N2CCN(S(=O)(=O)N(C)C)CC2)cc1` it is 0% (inactive); for `Cc1sc2nc(SCC(=O)NCCO)n(C)c(=O)c2c1C` it is 0% (inactive). In the case of `CCn1c(=O)c(C(=O)Nc2cccnc2)c(O)c2ccccc21` it was 0% (inactive); in that of `COc1ccc2ccccc2c1CN1CCN(C)CC1`, 3% (inactive). Regarding `CC(=O)c1cccc(NC(=O)NCc2ccccn2)c1`, the inhibition was 2% (inactive). Take `CCCC(=O)OCCn1c(Br)nc2c1c(=O)[nH]c(=O)n2C`: the inhibition was 7% (inactive).

For the compound `CCc1ccc(C2CC(c3ccccc3)n3ncnc3N2)cc1` (stereo not given), the inhibition is 0% (inactive). The figure for `COc1ccc(NC(=O)CSc2nnc(-c3ccncc3)n2CC2CCCO2)c(OC)c1` (stereo not given) is 4% (inactive); for `CCOCC(O)CS(=O)Cc1ccccc1` (stereo not given) it is 0% (inactive). In the case of `COC(=O)c1cc(Br)ccc1-c1ccc(/C=N/n2nnnc2N)o1` it was 7% (inactive); in that of `COc1cc2cc(C(c3nnnn3C3CCCC3)N(C)C3CCCCC3)c(=O)[nH]c2cc1OC` (stereo not given), 9% (inactive); in that of `Cc1ccc(S(=O)(=O)Cc2ccc(C(=O)NCCCN3CCN(C)CC3)o2)cc1`, 1% (inactive).

Regarding `CCOC(=O)N1CCN(C(=O)CSc2nnc(-c3cccc(Cl)c3)o2)CC1`, the inhibition is 0% (inactive). In the case of `Cc1ccc(CC23CN4CCN(CC(C4)C2O)C3)c(C)c1` (stereo not given) it was 1% (inactive); in that of `COc1cc(C2c3c(n[nH]c3C)C(=O)N2c2ccc(Br)cc2)ccc1O` (stereo not given), 4% (inactive).

With `COc1cc(CN(C)CC(=O)c2[nH]c(C)c(C(C)=O)c2C)ccc1OC(F)F`, the inhibition is 0% (inactive). The figure for `CC[C@]1(O)C[C@@H]2CN(CCc3c([nH]c4ccccc34)[C@@](C(=O)OC)(c3cc4c(cc3OC)N(C)[C@H]3[C@@](O)(C(=O)OC)[C@H](OC(C)=O)[C@]5(CC)C=CCN6CC[C@]43[C@@H]65)C2)C1` is 0% (inactive); for `CC(=O)Nc1nc(=S)ss1` it is 6% (inactive); for `CCOc1ccccc1N1CCN(C(=O)c2ccncc2)CC1` it is 0% (inactive). As to `COc1cc(C2C3=C(CC(C)(C)CC3=O)Nc3c2c(=O)[nH]c(=O)n3Cc2ccccc2)ccc1O` (stereo not given), the inhibition is 4% (inactive). In the case of `CCCCn1c(CN2CCN(c3ccccc3)CC2)nc2c1c(=O)n(C)c(=O)n2C` it was 0% (inactive); in that of `Cc1nc2ccccc2c2c1C(=O)N(CCC1=CCCCC1)C2=O`, 9% (inactive).

Take `Cc1cc(C(=O)Nc2ccc(S(=O)(=O)Nc3onc(C)c3C)cc2)cs1`: the inhibition was 4% (inactive).

With `O=C1c2ccccc2C(=O)N1CCC(=O)N1CCc2ccccc21`, the inhibition was 0% (inactive). In the case of `COc1ccccc1N1CC(C(=O)Nc2cccc(C(=O)O)c2)CC1=O` (stereo not given) it was 0% (inactive).

For the compound `Cc1cccc(-c2nnc(SCC#N)n2-c2cccc(Cl)c2)c1`, the inhibition was 0% (inactive).
